# Test results published in the supplement of paper PMC8728848.
# The entries come from a sample that favours the strongest signals as a whole.
# B1: LKPARMA (Neurospora crassa) (protein)
# chain: MSFHVTAEDARRIEVRDNRTILFARLRREDGEWNDASYELDQIIGNNDGHFQWGGGQNFTETAEDIRFHPKEGAAEQPILRARLRDCNGEFHDRDVNLTEIVENVNGEFQAKF
# Legend:
# Assay in all cases: glycan array binding signal (z-score within array); higher = stronger binding
# Details in all cases: glycan notation: IUPAC condensed, linker removed
# Fuc(a1-2)Gal(b1-3)GlcNAc = target: Fuc(a1-2)Gal(b1-3)GlcNAc
# Method in brief: (§1)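 Glycan array data were curated from 3228 arrays in the Consortium for Functional Glycomics database and kept only where the protein sequence was available. Glycan names were converted to IUPAC-condensed notation, and columns mapping to the same glycan were averaged. The binding signal is a within-array Z-score, averaged across arrays of the same protein sequence at different concentrations or buffers and across linkers. Negative Z-scores can be read as non-binding.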
# [1] = target: Fuc(a1-3)[Gal(b1-4)]GlcNAc(b1-4)Gal(b1-4)[Fuc(a1-3)]GlcNAc
# Method in brief: as §1
# [2] = target: Gal(b1-3)GlcNAc(b1-3)Gal(b1-4)Glc
# Method in brief: as §1
# [3] = target: Gal(b1-3)GlcNAc(b1-3)Gal(b1-4)GlcNAc
# Method in brief: as §1
# [4] = target: Gal(b1-3)[Fuc(a1-4)]GlcNAc
# Method in brief: as §1
# [5] = target: Gal(b1-3)[Neu5Ac(a2-6)]GalNAc
# Method in brief: as §1
# [6] = target: Gal(b1-3)[Neu5Ac(a2-6)]GlcNAc(b1-6)Gal(b1-4)Glc
# Method in brief: as §1
# [7] = target: Gal(b1-3)[Neu5Ac(b2-6)]GalNAc
# Method in brief: as §1
# [8] = target: Gal(b1-4)GalNAc(a1-3)[Fuc(a1-2)]Gal(b1-4)GlcNAc
# Method in brief: as §1
# [9] = target: Gal(b1-4)GlcNAc(b1-6)Gal(b1-4)GlcNAc(b1-6)GalNAc
# Method in brief: as §1
# Gal6S(b1-4)Glc = target: Gal6S(b1-4)Glc
# Method in brief: as §1
# Glc(a1-6)Glc(a1-6)Glc = target: Glc(a1-6)Glc(a1-6)Glc
# Method in brief: as §1
# Glc(b1-6)Glc = target: Glc(b1-6)Glc
# Method in brief: as §1
# [10] = target: GlcNAc(b1-2)Man(a1-3)[GlcNAc(b1-2)Man(a1-6)]Man(b1-4)GlcNAc(b1-4)GlcNAc
# Method in brief: as §1
# [11] = target: Neu5Ac(a2-3)Gal(b1-4)GlcNAc(b1-3)Gal(b1-4)GlcNAc
# Method in brief: as §1
# [12] = target: Neu5Ac(a2-3)Gal(b1-4)[Fuc(a1-3)]GlcNAc(b1-3)Gal(b1-4)[Fuc(a1-3)]GlcNAc(b1-3)Gal(b1-4)[Fuc(a1-3)]GlcNAc
# Method in brief: as §1
# [13] = target: Neu5Ac(a2-6)GalNAc(b1-4)GlcNAc
# Method in brief: as §1
# [14] = target: Neu5Ac(a2-8)Neu5Ac(a2-8)Neu5Ac(a2-8)Neu5Ac(a2-3)[GalNAc(b1-4)]Gal(b1-4)Glc
# Method in brief: as §1
binder,measurement,setting,value
B1,glycan array binding signal (z-score),Fuc(a1-2)Gal(b1-3)GlcNAc,-0.25
same,glycan array binding signal (z-score),[1],-0.077
same,glycan array binding signal (z-score),[2],4.93
same,glycan array binding signal (z-score),[3],-0.249
same,glycan array binding signal (z-score),[4],-0.251
same,glycan array binding signal (z-score),[5],-0.234
same,glycan array binding signal (z-score),[6],5.09
same,glycan array binding signal (z-score),[7],-0.251
same,glycan array binding signal (z-score),[8],-0.149
same,glycan array binding signal (z-score),[9],-0.252
same,glycan array binding signal (z-score),Gal6S(b1-4)Glc,-0.252
same,glycan array binding signal (z-score),Glc(a1-6)Glc(a1-6)Glc,7.12
same,glycan array binding signal (z-score),Glc(b1-6)Glc,6.76
same,glycan array binding signal (z-score),[10],-0.251
same,glycan array binding signal (z-score),[11],-0.235
same,glycan array binding signal (z-score),[12],-0.212
same,glycan array binding signal (z-score),[13],-0.252
same,glycan array binding signal (z-score),[14],-0.248
